The results in this text go back to PubChem BioAssay (EPA / NIEHS).

SMILES strings stand for the structures. Calls of active or inactive are those of the source. How the source made its calls: active means hit-call score of the fitted dose curve at least 0.9, where 1 is the maximum; inactive means score below 0.9.

The first test is described as follows: CCTE_Shafer_MEA_dev_firing_rate_mean: CCTE's Neural Network Formation Assay for Mean Firing Rate, Shafer Lab (AID 2284031). An outline of the steps:
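Read-out: spike count/recording length, averaged over active electrodes, then AUC across days 5, 7, 9, 12. Rat cortical cultures on MEA; continuous 12-day exposure, media and treatment renewed DIV 5, 9; DMSO baseline.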
Consider `COC(=O)CCC(F)(F)C(F)(F)C(F)(F)C(F)(F)F`, for which the call was inactive. For the compound `OCC(F)(F)C(F)(F)C(F)(F)C(F)(F)C(F)(F)C(F)F`, the outcome was inactive.

Take `OCCCC(F)(F)C(F)(F)C(F)(F)F`: the call was inactive. As to `Cc1ccc(S(=O)(=O)OCC(F)(F)C(F)(F)C(F)(F)C(F)(F)C(F)(F)C(F)F)cc1`, the compound was called inactive. With `O=P(O)(O)OCCC(F)(F)C(F)(F)C(F)(F)C(F)(F)C(F)(F)C(F)(F)F`, the compound was called inactive. Same read-out and setting: with `NC(=O)C(F)(F)C(F)(F)C(F)(F)C(F)(F)F` the entry was “inactive”.

Another test can be described thus: CCTE_Shafer_MEA_dev_per_burst_spike_percent: CCTE's Neural Network Formation Assay for Percent of Spikes in a Burst, Shafer Lab (AID 2284032).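 On AC50: fitted as a decrease in burst spike percentage below DMSO baseline.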 In outline:
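Value is trapezoidal AUC over recordings on days 5, 7, 9 and 12 of the well-mean fraction of spikes falling in single-electrode bursts; rat cortical cultures exposed continuously from plating, treatment renewed DIV 5 and 9, fitted downward against DMSO.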
Consider `FC(F)(F)C(F)(F)CNCC(F)(F)C(F)(F)F`, for which the call was inactive.

For the compound `O=S(=O)(OCCOC(F)(F)F)C(F)(F)F`, the compound was called inactive. What is called AC50 is the concentration giving half of the maximal activity seen. For `FC(F)(F)C(F)(F)C(F)(F)C(F)(F)C(F)(F)CCI`, the AC50 is 22.2 µM (active). Still for that read-out and setting: with `CC(C)(C)C(=O)CC(=O)C(F)(F)C(F)(F)C(F)(F)F` the figure was 23.5 µM (active). As for `FC(F)(F)C(F)(F)C(F)(F)C(F)(F)C(F)(F)C(F)(F)CC1CO1` (centres undefined), the call was inactive. On to `C=CC(=O)OCC(F)(F)C(F)(F)C(F)(F)C(F)(F)COC(=O)C=C`, for which the AC50 was 4.76 µM (active).

Take `N=C(N)C(F)(F)C(F)(F)C(F)(F)C(F)(F)C(F)(F)C(F)(F)C(F)(F)F`: the result was inactive. On the same count and under the same terms, with `O=S(=O)(OCC(F)F)C(F)(F)F` the entry was “inactive”; with `O=C(O)C=C(C(F)(F)F)C(F)(F)F`, “inactive”; with `OC[C@@H](O)[C@@H](O)[C@H](O)[C@@H](O)CO`, “inactive”. On the same count and under the same terms, with `CC(CCl)OP(=O)(OC(C)CCl)OC(C)CCl` (centres undefined) the entry was “inactive”; with `OCC(F)(F)C(F)(F)C(F)(F)C(F)F`, “inactive”. Same read-out and setting: with `O=C(O)C(F)(F)C(F)(F)C(F)F` the entry was “inactive”.
